These results are taken from PubChem BioAssay (NCI).

Test systems include NCI-H23 lung; NCI-H226 lung; NCI-H322M lung; HOP-62 NSCLC; NCI-H460 lung; HOP-92 NSCLC; NCI-H522 lung; A549/ATCC NSCLC; 786-0 renal; COLO 205 colon; DU-145 prostate; K-562 leukemia; MALME-3M melanoma; MDA-MB-231 breast; RXF 393 renal; SF-268 CNS; SF-295 CNS; SF-539 CNS; M14 melanoma.
What all share (assay): NCI-60 one-dose screen, 48 h (100 = growth as untreated, 0 = no growth, -100 = all killed)
Details in all cases: 10 µM unless noted

Compounds without any hit were thinned out: in the full panel of roughly 83,000, 20% have a hit.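 Cells were grown in 96-well plates and exposed to the test compound at a single concentration for 48 hours; results are reported as percent growth, with values below 10 considered active.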 Values without a mark were called inactive. Active and inactive are the calls of the source.

As for `O=S(=O)(NCCNc1cc(-c2cn(-c3ccccc3)nc2-c2cccc(O)c2)ccn1)c1cccc(F)c1`, the growth with NCI-H23 lung was 45.8%; with NCI-H226 lung, 55.3%; in the experiment with NCI-H322M lung it was 56.2%; in the experiment on HOP-62 NSCLC it was 56.7%; in the experiment with NCI-H460 lung, 33.1%; in the experiment with HOP-92 NSCLC it was 51.1%. For the same molecule, the growth with NCI-H522 lung was 26.7%; in the experiment with A549/ATCC NSCLC, 42.4%; in the experiment with 786-0 renal it was 16.8%; in the experiment on COLO 205 colon, -4.68% (active); with DU-145 prostate it was 63.5%; in the experiment with K-562 leukemia, 7.94% (active). Besides, the growth with MALME-3M melanoma was 64.9%; in the experiment with MDA-MB-231 breast, 11.5%; in the experiment on RXF 393 renal, 62.3%; in the experiment on SF-268 CNS it was 54.9%; in the experiment on SF-295 CNS, 22.4%; with SF-539 CNS, 51.2%. Further, in the experiment on M14 melanoma, the growth is 31.8%.
For `O=C(NO)c1ccc(Cn2c(=O)n(CCc3ccc(O)cc3)c(=O)c3ccccc32)cc1`, the growth was -8.51% (active) in the experiment on NCI-H23 lung; 82.5% in the experiment on NCI-H226 lung; 80.4% in the experiment with NCI-H322M lung; 68.1% in the experiment on HOP-62 NSCLC; 60.4% with NCI-H460 lung; 80% with HOP-92 NSCLC. For the same molecule, the growth in the experiment with NCI-H522 lung is 7.74% (active); in the experiment on A549/ATCC NSCLC, 84.2%; with 786-0 renal, 83.4%; with COLO 205 colon, 19.6%; with DU-145 prostate it was 42.1%; with K-562 leukemia, 24.9%. Also, the growth with MALME-3M melanoma is 39.3%; in the experiment on MDA-MB-231 breast it was 39.1%; with RXF 393 renal it was 29.8%; in the experiment with SF-268 CNS, 59.2%; in the experiment on SF-295 CNS, 79.1%; in the experiment on SF-539 CNS, 3.09% (active). Besides, the growth in the experiment on M14 melanoma is 36.9%.
As to `COc1cccc(-c2nn(-c3ccccc3)cc2-c2ccnc(NCCNS(=O)(=O)c3ccc(C(F)(F)F)cc3)c2)c1`, the growth is 17.1% in the experiment on NCI-H23 lung; 34.8% in the experiment with NCI-H226 lung; 45.1% in the experiment with NCI-H322M lung; 35.6% with HOP-62 NSCLC; 11.4% with NCI-H460 lung; -10.9% (active) in the experiment with HOP-92 NSCLC. In addition, the growth with NCI-H522 lung is 1.9% (active); in the experiment with A549/ATCC NSCLC, 14.2%; in the experiment with 786-0 renal it was 3.75% (active); in the experiment on COLO 205 colon, -73.5% (active); with DU-145 prostate, 46.6%; with K-562 leukemia it was 3.79% (active). Also, the growth in the experiment with MALME-3M melanoma was -17.9% (active); in the experiment on MDA-MB-231 breast it was 6.28% (active); with RXF 393 renal, -22.2% (active); in the experiment with SF-268 CNS, 36%; in the experiment on SF-295 CNS, 3.05% (active); in the experiment on SF-539 CNS, 2.91% (active). In addition, in the experiment on M14 melanoma, the growth was 13.6%.
With `COc1ccc(C2c3ccccc3NC(=O)N2C2CCN(C)CC2)c(OC)c1` (configuration not stated), the growth is 100% in the experiment on NCI-H23 lung; 94.1% in the experiment with NCI-H226 lung; 95.9% in the experiment with NCI-H322M lung; 101% in the experiment with HOP-62 NSCLC; 101% in the experiment with NCI-H460 lung; 79.9% with HOP-92 NSCLC. Besides, the growth with NCI-H522 lung was 89.5%; in the experiment with A549/ATCC NSCLC, 103%; in the experiment with 786-0 renal, 102%; in the experiment on COLO 205 colon, 106%; in the experiment on DU-145 prostate, 105%; with K-562 leukemia, 93.1%. Also, the growth in the experiment with MALME-3M melanoma is 88.1%; in the experiment on MDA-MB-231 breast it was 91.9%; with RXF 393 renal it was 97.1%; in the experiment with SF-268 CNS, 98.2%; in the experiment on SF-295 CNS, 90.6%; with SF-539 CNS, 95.2%. In the experiment with M14 melanoma, the growth was 85.3%.
As for `N#Cc1cnc2cc(OC[C@@H](O)CO)c(NC(=O)C3CCCC3)cc2c1Nc1ccc(OCc2cccc(F)c2)c(Cl)c1`, the growth with NCI-H23 lung is 13.6%; in the experiment on NCI-H226 lung, 38.5%; in the experiment with NCI-H322M lung it was 35.7%; with HOP-62 NSCLC it was -51.9% (active); with NCI-H460 lung, 0.536% (active); with HOP-92 NSCLC, -37.2% (active). Also, the growth was -58.5% (active) with NCI-H522 lung; 47.9% in the experiment on A549/ATCC NSCLC; 43.6% with 786-0 renal; 49.6% in the experiment with COLO 205 colon; -90.8% (active) in the experiment on DU-145 prostate; 0.239% (active) in the experiment with K-562 leukemia. In addition, the growth was -48.8% (active) with MALME-3M melanoma; -58.5% (active) with MDA-MB-231 breast; -62.6% (active) with RXF 393 renal; 23.1% in the experiment with SF-268 CNS; 1.06% (active) in the experiment with SF-295 CNS; -32.5% (active) in the experiment with SF-539 CNS. The growth with M14 melanoma is -53% (active).
As to `Cc1ccc(N(CC(=O)Nc2ccc(S(=O)(=O)NC3CCN(C)CC3)cc2)S(=O)(=O)c2ccc(Cl)cc2)cc1`, the growth was 90.7% with NCI-H23 lung; 87.7% with NCI-H226 lung; 88.9% with NCI-H322M lung; 96.2% in the experiment on HOP-62 NSCLC; 8.12% (active) with NCI-H460 lung; 69.6% with HOP-92 NSCLC. The growth in the experiment with NCI-H522 lung was 90.4%; in the experiment on A549/ATCC NSCLC it was 69.2%; with 786-0 renal, 87.4%; with COLO 205 colon, -47.6% (active); in the experiment with DU-145 prostate it was 71.9%; with K-562 leukemia, 19.5%. Besides, the growth is -47.5% (active) in the experiment on MALME-3M melanoma; 53.6% with MDA-MB-231 breast; 36.4% in the experiment with RXF 393 renal; 68.7% in the experiment with SF-268 CNS; 101% in the experiment with SF-295 CNS; 85.4% with SF-539 CNS. Moreover, the growth with M14 melanoma is 63%.
Consider `COc1cccc(-c2nn(-c3ccccc3)cc2-c2ccnc(NCCNS(=O)(=O)c3cccc(F)c3)c2)c1`, for which the growth is 38.4% in the experiment on NCI-H23 lung; 39.3% with NCI-H226 lung; 59% in the experiment on NCI-H322M lung; 55.3% in the experiment on HOP-62 NSCLC; 24.2% in the experiment on NCI-H460 lung; 22.3% in the experiment with HOP-92 NSCLC. In addition, the growth was 3.7% (active) in the experiment with NCI-H522 lung; 24.8% in the experiment on A549/ATCC NSCLC; 25.9% in the experiment with 786-0 renal; 16.6% with COLO 205 colon; 58% in the experiment on DU-145 prostate; 11.9% in the experiment with K-562 leukemia. Further, the growth in the experiment with MALME-3M melanoma is 78.2%; in the experiment with MDA-MB-231 breast, 9.24% (active); in the experiment with RXF 393 renal, 44.1%; in the experiment on SF-268 CNS, 48.1%; in the experiment on SF-295 CNS, 13.2%; with SF-539 CNS, 52.3%. The growth in the experiment on M14 melanoma was 27.2%.
With `COC(=O)[C@]12CC[C@@H](C)[C@H](C)[C@@H]1C1=CC[C@@H]3[C@@]4(C)C=C(O)C(=O)C(C)=C4CC[C@@]3(C)[C@]1(C)CC2`, the growth with NCI-H23 lung is 22.1%; in the experiment with NCI-H226 lung, 22.4%; in the experiment on NCI-H322M lung, 82.6%; in the experiment with HOP-62 NSCLC, 56.4%; in the experiment with NCI-H460 lung, 46.8%; with HOP-92 NSCLC, 26.4%. Further, the growth with NCI-H522 lung was -14.1% (active); with A549/ATCC NSCLC, 39.5%; in the experiment on 786-0 renal, 68%; in the experiment on COLO 205 colon, 37.1%; in the experiment on DU-145 prostate, 54.4%; with K-562 leukemia, 19.3%. Moreover, the growth in the experiment on MALME-3M melanoma was 86.2%; in the experiment on MDA-MB-231 breast it was 5.7% (active); in the experiment with RXF 393 renal, 27.6%; with SF-268 CNS, 60%; with SF-295 CNS, 34.7%; with SF-539 CNS it was 32.3%. For the same molecule, in the experiment with M14 melanoma, the growth was 24.9%.
